Results reported in PubChem BioAssay AID2314 (National Center for Advancing Translational Sciences (NCATS), 2010).
“And” between values parts separate entries of the source, which are not always exact repeats. Identical values can stand only once. Hit rate of the full screen: of about 300,000 compounds, about 37,000 (12%) were called active. Cut-off read from the data, not from the text of the source: active = max response mostly above about 13% (no sharp cut-off); inactive = mostly below about 14%. The sample as a whole holds a higher share of actives than the screen did. More than one record can exist for a structure, and the calls need not agree.

Test: Cycloheximide Counterscreen for Small Molecule Inhibitors of Shiga Toxin; note: read at 38.3 µM for the half of the compounds with a filed dose; 0% is about no effect
Conditions: cell reporter, cycloheximide protein synthesis inhibition counterscreen; stronger effect = higher value

Row | Structure (SMILES) | max response
1 | O=C(NC1C2CC3CC(C2)CC1C3)c1ccc(N2CCNCC2)c([N+](=O)[O-])c1 (stereo not drawn) | -2.96% (inactive)
2 | NC(=O)COC(=O)/C=C/c1ccc2ccccc2n1 | 16.4% (active)
3 | Cc1occc1C(=O)Nc1cccc(Cn2cccn2)c1 | 10.7% (inactive)
4 | Cc1nnc(NC(=O)CCCOc2ccccc2)s1 | -3.73% (inactive)
5 | Cc1c(C(=O)NCC2CCCO2)sc2nc(-c3ccccc3)cn12 (stereo not drawn) | 78.5% (active)
6 | CC(CC(=O)O)CC(=O)NNC(=O)c1cccc(Br)c1 (stereo not drawn) | -1.69% (inactive)
7 | CSCCC(NS(=O)(=O)c1ccccc1F)C(=O)N1CC=C(c2ccccc2)CC1 (stereo not drawn) | -2.39% (inactive)
8 | CC(=O)c1cc(-c2ccccc2)n(CC(=O)NC2CCCCC2)c1C | -3.63% (inactive)
9 | O=C(NCCc1ccccn1)c1cccnc1Oc1ccc(Cl)cc1 | 0.291% (inactive)
10 | Cc1ccccc1-n1cc(CNC(=O)CC2C(=O)NCCN2C/C=C/c2ccccc2)cn1 (stereo not drawn) | 0.457% (inactive)
11 | COc1cc(/C=N/Nc2nn3cnnc3c3ccccc23)cc(OC)c1OC | 17.3% (inactive)
12 | COc1ccc(C(=O)NCc2nnc(SCC(=O)Nc3cccc(OC)c3)o2)cc1 | -4.63% (inactive)
13 | CC1CN(S(=O)(=O)c2ccc(C(=O)Nc3sccc3C(N)=O)cc2)CC(C)O1 (stereo not drawn) | -0.296% (inactive)
14 | O=C(COC(=O)CNC(=O)c1ccco1)Nc1ccc(F)cc1 | -3.97% (inactive)
15 | CC(C)Cc1nc(Nc2ccc(S(=O)(=O)N3CCCC3)cc2)c2nnn(Cc3ccccc3)c2n1 | -1.7% (inactive)
16 | Cc1ccc(CN2CCN(Cc3ccccc3-c3ccco3)CC2CCO)o1 (stereo not drawn) | -2.94% (inactive)
17 | Cc1ccc2nc(N3C(=O)C(O)=C(C(=O)c4ccco4)C3c3cccc(O)c3)sc2c1 (stereo not drawn) | 23.5% (active)
18 | COC(=O)c1ccccc1Sc1c(/C=N/OCc2ccc(Cl)cc2)c(C(F)(F)F)nn1C | 3.42% (inactive)
19 | Cc1ccc(NC(=O)CN(C)C(=O)COC(=O)C(C)(C)Oc2ccc(Cl)cc2)cc1 | -3.38% (inactive)
20 | COCCn1c(C)cc(C2=NNC(=Nc3ccc(F)cc3)SC2)c1C | 31.2% (active)
21 | Cc1nnc(NC(=O)Nc2ccc(Cl)c(Cl)c2)s1 | -2.3% (inactive)
22 | COc1ccc(CN2CCNC(=O)C2CC(=O)NCc2cn[nH]c2-c2ccccc2)c(F)c1 (stereo not drawn) | -3.59% (inactive)
23 | O=C(c1ccncc1)N1CCN(c2ccc3ccccc3n2)CC1 | 8.94% (inactive)

Row | Structure (SMILES) | max response
24 | CN(c1ccc(O)cc1)c1nc(-c2cccnc2)cs1 | 56.1% (active)
25 | CCc1ccc(Oc2coc3cc(OC(=O)c4cc5ccccc5oc4=O)ccc3c2=O)cc1 | 12% (inactive)
26 | Cc1ccn2c(c1)nc(=O)c1cc(S(=O)(=O)N3CCC(C)CC3)ccc12 | -3.62% (inactive)
27 | O=S(=O)(c1ccc(Cl)cc1)c1nc(-c2ccccc2F)oc1NCCN1CCOCC1 | 0.972% (inactive)
28 | C=CCn1c(CNS(=O)(=O)c2ccc(Br)cc2)nnc1SC | -1.32% (inactive)
29 | COc1ccc(C(C(=O)NCC2CCCO2)N(C(=O)Cn2nnc3ccccc32)c2ccc(NC(C)=O)cc2)cc1OC (stereo not drawn) | -1.07% (inactive)
30 | CCN1C(=O)/C(=C2\SC(N3CCCCC3)=NC2=O)c2ccccc21 | 18.4% (active)
31 | CCN1C(=NCC(C)C)N[C@@H](CCc2ccccc2)[C@H](C(=O)NCC(C)C)[C@H]1C | 0.929% (inactive) and -2.38% (inactive)
32 | Cc1c(NC(=O)CSCc2ccccc2)cccc1C(=O)O | 10.7% (inactive)
33 | CCN1/C(=C\c2ccc3ccccc3[n+]2CC)Sc2cc(C)ccc21 | 1.19% (inactive)
34 | O=C(CCl)Nc1ccc(Sc2ccc(NC(=O)CCl)cc2)cc1 | 24.3% (active)
35 | CCC(=C/c1sc2ccc3ccccc3c2[n+]1C)/C=C1\Sc2ccc3ccccc3c2N1C | -3.42% (inactive)
36 | CCN(CC)Cc1cc(C(C)=O)ccc1O | -3.77% (inactive)
37 | O=C(Cc1nn[nH]n1)NCCC1=CCCCC1 | -1.06% (inactive)
38 | N#Cc1ccccc1NC(=O)c1ccc2c(c1)OCO2 | 24.8% (active)
39 | O=C(/C=C/c1ccc(N2CCOCC2)cc1)c1ccccc1 | 46.4% (active)
40 | Cc1cccc(C)c1NC(=O)C1(C)c2cccc[n+]2CC(=O)N1Cc1cccs1 (stereo not drawn) | -1.89% (inactive)
41 | COc1ccc(-c2nc(N)ncc2-c2ccc(Cl)cc2)c(O)c1 | -1.99% (inactive)
42 | O=C(/C=C/c1ccc(Cl)cc1Cl)NCc1ccco1 | 34.8% (active)
43 | Cc1nn(-c2ccccc2)c(-n2cccc2)c1C(=O)O | -4.68% (inactive)
44 | CC1(C)CC(CNCCC(c2ccc(F)cc2)c2ccco2)CCO1 (stereo not drawn) | 0.614% (inactive)
45 | CCNS(=O)(=O)c1ccc(CCC(=O)N2CCN(c3ccc(OC)cc3)CC2)cc1 | 2.4% (inactive)
46 | CC(=O)c1sc(NC(=O)CCCOc2ccccc2C)nc1C | 1.03% (inactive)

Row | Structure (SMILES) | max response
47 | COc1ccc(C2/C=C\CN(CC(C)C)CC(=O)N2Cc2ccc(F)cc2)cc1 (stereo not drawn) | -4.65% (inactive) and -3.5% (inactive)
48 | O=[N+]([O-])c1cccc(S(=O)(=O)NCc2ccccn2)c1 | -2.36% (inactive)
49 | N#Cc1c(NC(=O)C2CC(Cl)=CCC2C(=O)O)sc2c1CCCCC2 (stereo not drawn) | -1.59% (inactive)
50 | S=c1nc2ccccc2c2nc(-c3cccnc3)[nH]n12 | -3.11% (inactive)
51 | COc1cccc(-c2nc(CS(=O)CC(=O)NCc3ccc(F)cc3)c(C)o2)c1 (stereo not drawn) | -2.32% (inactive)
52 | O=C(Cn1c[n+](CC(=O)c2ccc([N+](=O)[O-])cc2)cn1)c1ccc([N+](=O)[O-])cc1 | 1.46% (inactive) and 22.2% (active)
53 | COc1ccc(C)cc1N(CC(=O)NC(C)c1ccccc1)S(C)(=O)=O (stereo not drawn) | 5.61% (inactive)
54 | COc1ccc(-n2nnc3c(=O)n(CC(=O)OCc4ccccc4)cnc32)cc1 | 0.544% (inactive)
55 | NC(=O)Cn1c(=O)oc2ccccc21 | -2.47% (inactive)
56 | Cc1ccc(-c2cccc([C@H]3[C@@H]4C=CC[C@@H](C)[C@@H]4C(=O)N3Cc3ccccc3)c2)cc1 | 2.34% (inactive)
57 | COc1ccc(C(=O)OCC(=O)NCC2CCCCC2)cc1S(=O)(=O)N1CCCc2ccccc21 | -2.88% (inactive)
58 | Cc1ccc(S(=O)(=O)N[C@@H](Cc2ccccc2)C(=O)N2CCC(C(=O)N[C@H](C(=O)O)C(C)O)CC2)cc1 (stereo partly drawn) | -0.605% (inactive)
59 | COc1ccc(CCNC(=O)C2CCCN(S(=O)(=O)c3ccc(OC)cc3)C2)cc1 (stereo not drawn) | -5.86% (inactive)
60 | Cc1ccc2nc(-c3ccncc3)cc(C(=O)Nc3ccc(OC(F)F)cc3)c2c1 | -4.25% (inactive)
61 | O=C1NC(=O)C(c2ccc(Cl)cc2)N1 (stereo not drawn) | -2.12% (inactive)
62 | CNS(=O)(=O)c1ccc(NC(=O)Nc2ccc3c(c2)OCO3)cc1 | 46.9% (active)
63 | O=C(Nc1ccc(Cl)cc1)c1ccsn1 | 50.1% (active)
64 | COc1ccc(NC(=O)CC2COc3ccccc3O2)c(OC)c1 (stereo not drawn) | 24.3% (active)
65 | CCOc1ccc(NC(=O)N(CCC(C)C)C(C)c2ccco2)cc1 (stereo not drawn) | 8.57% (inactive)
66 | Cc1ccc([N+](=O)[O-])c(OCCCNCC(C)O)c1 (stereo not drawn) | 17.1% (inactive)
67 | C/C(=N\NS(=O)(=O)c1ccccc1)c1c(O)cc(C)oc1=O | 3.15% (inactive)
68 | COCCCNC(=O)c1ccc2c(c1)ncn2-c1ccccc1OC | 10.4% (inactive)
